The results in this text go back to PubChem BioAssay (EPA / NIEHS).

Values joined by “and” are separate entries in the source; they are usually repeats but may differ in a detail not shown here. Equal values may be shown once. Where a structure was tested more than once in an assay, its records may differ in their call. Active and inactive are the calls of the source. The calls were made as follows: active = hit-call score of the fitted dose curve at least 0.9, where 1 is the maximum; inactive = score below 0.9.

Read-out in this test: Collagen III, COL3A1 (gene 1281)
The test is described as follows: BSK_MyoF_CollagenIII: BioMAP Diversity Plus: MyoF Assay for Collagen III Biomarker Activity (AID 2284239). The conditions noted are these: primary human lung fibroblasts. The protocol: BSK_MyoF is a cell-based, multiplexed-readout assay that uses lung fibroblasts, […], with measurements taken at 24 hours after chemical dosing in a microplate: 96-well plate.BSK_MyoF_CollagenIII is an assay component measured in the BSK_MyoF assay. It measures Collagen III antibody related to regulation of gene expression using ELISA technology.Data from the assay component BSK_MyoF_CollagenIII was analyzed at the endpoint, BSK_MyoF_CollagenIII, in the positive analysis fitting direction relative to DMSO as the negative control and baseline of activity. Using a type of binding reporter, gain or loss-of-signal activity can be used to understand protein changes. To generalize the intended target to other relatable targets, this assay endpoint is annotated to the 'cell adhesion molecules' intended target family, where the subfamily is 'collagen'.
The levels of cell surface (or secreted, indicated by the prefix "s") biomarker endpoints were measured by ELISA. Overt cytotoxicity to cells in confluent adherent cultures (all systems other than the BT system) was assessed by measuring total protein levels using sulforhodamine B (SRB) staining in parallel cultures at the time of biomarker measurements, indicated as SRB endpoints. For proliferation assays for adherent cell types, individual cell types are cultured at sub-confluence and relative cell numbers quantified by SRB staining at time points optimized for each system (48 h: 3C and CASM3C systems; 72 h: BT and HDF3CGF systems; 96 h: SAg system). SRB was performed by staining cells with 0.1% SRB after fixation with 10% TCA and reading wells at 560 nm.Viability and proliferation of PBMC (T cells) was quantified by Alamar Blue reduction for the SAg and BT systems. For PBMC viability (referred to as PBMC Cytotoxicity within the assay endpoint names), cells were plated (75,000/well in a 96-well plate) and then chemical samples added for 1 h before addition of activators, SEB and TSST-1 (20 ng/mL final concentration each). Cells were incubated for 90 h. Then, Alamar Blue (20 uL/well) (Invitrogen, Cat DAL1100) was added for 6 h, and the plates were read with a fluorescence microplate reader at 546/580 nm (excitation/emission). For PBMC proliferation, cells were plated and activated as above but incubated for only 16 h prior to addition of Alamar Blue. Plates were read after 6 h.
The AC50 is the concentration giving half of the maximal activity seen. Regarding `CC(C)Nc1ccc(Nc2ccccc2)cc1`, the AC50 is 20 µM (active). As to `CCCCOCCOP(=O)(OCCOCCCC)OCCOCCCC`, the result was inactive.

For the compound `CC(O)C(F)(F)C(F)(F)F` (centres undefined), the result was inactive. Take `Nc1ccc([N+](=O)[O-])cc1Cl`: the outcome was inactive.

`c1ccc2c(c1)sc1ccccc12`: the outcome was inactive. Consider `OCC(F)(F)OC(F)(F)C(F)(F)OC(F)(F)C(F)(F)OC(F)(F)F`, for which the AC50 is 19.7 µM (active) and 23.9 µM (active). On to `CCOP(=S)(S)OCC`, for which the result was inactive. For the compound `O=C(O)C(F)(F)OC(F)(F)C(F)(F)OC(F)(F)C(=O)O`, the outcome was inactive. Take `CCCCC(CC)COP(=O)(Oc1ccccc1)Oc1ccccc1` (centres undefined): the AC50 is 9.45 µM (active). `O=C(O)C(F)(F)OC(F)(F)C(F)(F)OC(F)(F)F`: the result was inactive. For the compound `OCC(F)(F)OC(F)(F)C(F)(F)OC(F)(F)CO`, the outcome was inactive. Turning to `C=CC(=O)OCC(F)(F)C(F)F`, the AC50 was 48.7 µM (active) and the result was inactive.

As to `COC(=O)C(F)(F)C(F)(F)OC(F)(C(F)(F)F)C(F)(F)OC(F)=C(F)F` (centres undefined), the result was inactive. Turning to `CC(C)(C)c1ccccc1OP(=O)(Oc1ccccc1)Oc1ccccc1`, the AC50 was 25.2 µM (active).

Turning to `O=C(O)C(F)(OC(F)(F)C(F)(F)C(F)(F)F)C(F)(F)F` (centres undefined), the result was inactive. In the case of `OCC(F)(F)OC(F)(F)C(F)(F)OC(F)(F)C(F)(F)OC(F)(F)CO`, the outcome was inactive. Take `C=CC(=O)OCC(CC)(COC(=O)C=C)COC(=O)C=C`: the AC50 was 4.87 µM (active). With `CCOP(=S)(OCC)SCS(=O)(=O)CC`, the outcome was inactive. Regarding `O=C(O)C(F)(F)C(F)(F)C(=O)O`, the result was inactive. With `O=c1ssc(Cl)c1Cl`, the half-maximal activity concentration (AC50) was 9.69 µM (active). As for `FC(F)(F)C(F)(C(F)(F)F)C(F)(F)C(F)(F)CC1CO1` (centres undefined), the outcome was inactive. `O=S(=O)(F)C(F)(F)C(F)(F)C(F)(F)C(F)(F)C(F)(F)C(F)(F)C(F)(F)C(F)(F)F`: the outcome was inactive.

As for `Cc1c([N+](=O)[O-])cc2c(c1[N+](=O)[O-])C(C)(C)CC2(C)C`, the outcome was inactive.

For the compound `COP(=O)(O)OC`, the outcome was inactive.

As to `CCOP(=S)(OCC)SCn1nnc2ccccc2c1=O`, the outcome was inactive. Consider `CCCCC(CC)COC(=O)c1c(Br)c(Br)c(Br)c(Br)c1C(=O)OCC(CC)CCCC` (centres undefined), for which the result was inactive.

Take `NC(=O)C(F)(F)C(F)(F)F`: the outcome was inactive. For `N#Cc1c(-c2ccc(Cl)cc2)[nH]c(C(F)(F)F)c1Br`, the AC50 is 0.63 µM (active). Take `ClC(Cl)=C(c1ccc(Cl)cc1)c1ccccc1Cl`: the half-maximal activity concentration (AC50) is 7.34 µM (active). For `O=S1(=O)OCC2C(CO1)C1(Cl)C(Cl)=C(Cl)C2(Cl)C1(Cl)Cl` (centres undefined), the result was inactive.

`CCOP(=S)(OCC)SCSc1ccc(Cl)cc1`: the outcome was inactive.

In the case of `Cc1ccc2c(c1N)C(=O)c1ccccc1C2=O`, the AC50 was 1.43 µM (active). Regarding `N#Cc1cc([N+](=O)[O-])ccc1N`, the result was inactive.

As for `O=P(OCC(Br)CBr)(OCC(Br)CBr)OCC(Br)CBr` (centres undefined), the outcome was inactive. On the same count and under the same terms, under `CCOP(=S)(NC(C)C)Oc1ccccc1C(=O)OC(C)C` (centres undefined) stands “inactive”.

On to `O=C(O)C=CC(F)(C(F)(F)F)C(F)(F)F`, for which the outcome was inactive. The same measure, in the same setting: under `COP(N)(=S)OC` stands “inactive”; under `CC(Cl)CN(C)C` (centres undefined), “inactive”.
